Rows were chosen to be rich in hits. Some 9.5% of all compounds tested hit in one or more screens of this group.
ALDH1A1 inh = inhibitors of human aldehyde dehydrogenase 1A1; Purified ALDH1A1, NADH fluorescence, propionaldehyde substrate; Potency, µM (titrated, usually from 75.3 µM), usual class: inhibitors; 220,000 compounds, 7.3% hits; P00352; active = well fitted inhibition curve with a large enough effect, not every such curve was filed as active; inconclusive = small, poorly fitted or top-dose-only effect, or another doubt; inactive = no such curve, though single readings can be large or run the other way
Tau fluor counter = counter-screen for tau fibril formation inhibitors. 280,000 compounds, 0.93% hits. Potency, µM (series often up to 57.7 µM). tau K18 P301L Alexa594 fluorescence, heparin fibrillization; also: nearly all actives have a fitted effect of over 55% in size
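Human K18 P301L tau (15 uM unlabeled plus 0.24 uM Alexa 594-labeled, final) in 100 mM sodium acetate pH 7 was mixed with compound and 20 uM heparin and incubated 6 hr at 37 C.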
Tau FP inhib = tau fibrillization inhibition (FP); K18 P301L tau heparin fibrillization, Alexa594 FP, 6 h; Potency, µM (highest dose often 57.7 µM), hits mostly inhibitors; AID 1468; 280,000 compounds, 0.39% hits; P10636; also: nearly all actives have a fitted effect of over 55% in size
Target sequence (P10636 561-689 P618L limits assumed): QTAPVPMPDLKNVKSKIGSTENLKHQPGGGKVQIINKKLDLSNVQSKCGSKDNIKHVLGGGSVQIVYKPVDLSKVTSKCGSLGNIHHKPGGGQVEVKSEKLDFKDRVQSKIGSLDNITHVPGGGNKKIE
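Read-out: fluorescence polarization of Alexa 594-labeled tau (0.24 uM), 555 nm excitation, 632 nm emission. Mixtures held 15 uM unlabeled K18 P301L, compound and 20 uM heparin, pH 7 acetate buffer, incubated 6 hr at 37 C.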
HPGD inh = inhibitors of human 15-hydroxyprostaglandin dehydrogenase (HPGD). P15428. purified HPGD, NADH fluorescence kinetic, PGE2 substrate. Potency, µM, most hits filed as inhibitors. 150,000 compounds, 4.3% hits. AID 894; active = well fitted inhibition curve with a large enough effect, not every such curve was filed as active; inconclusive = small, poorly fitted or top-dose-only effect, or another doubt; inactive = no such curve, though single readings can be large or run the other way
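20 nM HPGD preincubated 15 min at room temperature with compound in 50 mM Tris-HCl pH 8, 0.01% Tween 20. Started with 1 mM NAD+ and 30 uM prostaglandin E2; NADH fluorescence (360/450 nm) read 5 times over 30-s intervals, last minus first.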
NPSR antag = blocks cAMP signaling of the human neuropeptide S receptor | 220,000 compounds, 1% hits | AID 1461 | Q6W5P4 | Potency, µM (doses to about 38.3 µM), usual class: inhibitors | CHO-NPSR cells, cAMP TR-FRET, antagonist mode; also: nearly all actives have a fitted effect of over 50% in size
Target sequence (Q6W5P4 whole entry, looked up): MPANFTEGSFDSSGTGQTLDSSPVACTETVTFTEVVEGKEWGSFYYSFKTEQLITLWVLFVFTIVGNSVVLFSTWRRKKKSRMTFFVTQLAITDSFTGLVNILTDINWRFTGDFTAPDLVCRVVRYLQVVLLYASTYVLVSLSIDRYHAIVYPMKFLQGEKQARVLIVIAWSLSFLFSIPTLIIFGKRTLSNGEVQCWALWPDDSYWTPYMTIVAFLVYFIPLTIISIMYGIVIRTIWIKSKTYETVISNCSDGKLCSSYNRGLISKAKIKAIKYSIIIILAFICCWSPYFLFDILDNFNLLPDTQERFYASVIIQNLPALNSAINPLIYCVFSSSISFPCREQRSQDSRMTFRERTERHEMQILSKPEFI
Tau fibril ThT = inhibitors of human tau fibril formation, thioflavin T binding; Potency, µM (top dose mostly 57.4 µM), hits mostly inhibitors; 270,000 compounds, 2.1% hits; AID 1460; P10636; recombinant tau K18 P301L (four-repeat tau fragment), heparin-induced fibrillization, ThT fluorescence; also: nearly all actives have a fitted effect of over 55% in size
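Tau K18 P301L fragment (15 uM unlabeled plus 0.24 uM Alexa 594-labeled) in 100 mM sodium acetate pH 7 with compound, fibrillization induced by 20 uM heparin for 6 hr at 37 C. Thioflavin T (30 uM) added, fluorescence read after 1 hr (ex 450, em 510 nm).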
Numbers stand for hits; – = inactive; ? = inconclusive; · = not tested or not shown; [ ] = dose if it differs, or a comment. Unless noted, calls follow the shape of the dose curve; as a rule, active = well fitted curve in the direction sought with a large enough effect; inconclusive = small, poorly fitted or top-dose-only effect, or another doubt; inactive = no such curve, though single readings can be large; an effect the other way counts as inactive or inconclusive.

SMILES	ALDH1A1 inh	Tau fluor counter	Tau FP inhib	HPGD inh	NPSR antag	Tau fibril ThT
Cc1ccc(-n2nc(C)c3c(C(=O)NCc4ccc(F)cc4)cc(C)nc32)cc1	·	–	?	·	·	–
CC1CCCCC1NC(=O)C1CCN(C(=O)c2sccc2-n2cccc2)CC1 (centres undefined)	1.1µM	–	–	–	?	–
CCOc1ccccc1C(=O)N(Cc1ccc(N(C)C)cc1)Cc1ccco1	·	–	–	·	·	?
Cn1cnnc1Sc1ccc(C(=O)NCCC(c2ccccc2)c2ccccc2)cc1[N+](=O)[O-]	20µM	–	–	–	–	–
COc1ccc(/C=C/C(=O)c2c(O)c(OC)c3occc3c2OC)cc1	?	?	–	·	–	4.5µM
Cc1ccc(S(=O)(=O)Nc2cccc3ncccc23)s1	13µM	–	–	28µM	2µM	–
Cc1ccc(S(=O)(=O)N2CCN(C(=O)N(C)C)CC2)cc1	–	–	–	·	–	–
Cc1cc(C)c(NC(=O)C(=O)NCC(c2cccnc2)N2CCN(Cc3ccccc3)CC2)c(C)c1 (centres undefined)	·	?	–	·	·	–
CC(C)[C@H](NC(=O)c1ccccc1)C(=O)OCC(=O)c1ccc2c(c1)NC(=O)CO2	1.1µM	–	–	–	–	–
O=c1cc(N2CCCC2)c(-c2ccccc2)n[nH]1	–	–	–	·	–	–
OCc1cnc(SCc2cccc(F)c2)n1Cc1ccc(F)cc1	·	–	–	·	·	–
Cc1ccnc(NC(c2cccnc2)c2ccc3cccnc3c2O)c1 (centres undefined)	10µM	–	–	·	–	?
CCOC(=O)c1sc(NC(=O)CSc2nc(C)cc(-c3ccccc3)n2)c(C#N)c1C	3.16µM	?	?	7.08µM	–	35.5µM
Oc1ccc(-c2n[nH]c(=S)n2-c2ccc3c(c2)OCCO3)c(O)c1	?	–	–	14µM	–	?
Cc1ccc(N(C(=O)CCC(=O)Nc2cc(C)on2)C(C(=O)NC2CCCC2)c2ccccc2)cc1 (centres undefined)	–	–	–	·	–	–
CCOc1cc(/C=N/NC(=O)c2cccs2)cc([N+](=O)[O-])c1O	–	?	–	·	–	10µM
O=C(NNC(=O)c1c(F)cccc1F)c1sccc1-n1cccc1	–	–	–	·	–	–
O=C1OC(NC(=O)c2ccccc2)C(n2cc(CO)nn2)=C1Cl (centres undefined)	12.6µM	–	?	22.4µM	–	7.08µM
CCCOc1ccc(/C=C/C(=O)Nc2ccc([N+](=O)[O-])cc2)cc1	–	–	–	·	?	–
Cc1ccccc1CSCCC(=O)NCCC1=CCCCC1	–	–	–	13µM	–	–
C=CCn1c(N)c(C(=O)Nc2cccc(C)c2)c2nc3ccccc3nc21	?	11.2µM[quencher]	?	–	?	?
CC(=O)c1ccc(NC(=O)CC2Nc3cccc4cccc(c34)NC2=O)cc1 (centres undefined)	?	25.1µM[quencher]	?	·	–	14.1µM
O=c1c(-c2ccccc2)n[nH]c2ccccc12	?	–	–	·	–	–
O=C(CCN1C(=O)C2C3CCC(C3)C2C1=O)Nc1ccc([N+](=O)[O-])cc1 (centres undefined)	3.55µM	–	–	·	–	–
O=C1C(Cl)=C(NCC2CCCO2)C(=O)N1C1CCCCC1 (centres undefined)	4µM	–	–	–	–	–
SMILES	ALDH1A1 inh	Tau fluor counter	Tau FP inhib	HPGD inh	NPSR antag	Tau fibril ThT
COc1cccc([C@@H]2Oc3ccc(OC)cc3C[C@H]2OC(=O)Nc2cc(OC)c(OC)c(OC)c2)c1	–	?	–	–	·	–
CC(C)c1ccc(NC(=O)C(c2ccccc2)N(C)C(=O)c2cnccn2)cc1 (centres undefined)	10µM	–	–	·	–	–
COC(=O)C1=CN(c2cccc(C)c2)C=C(C(=O)OC)C1c1cc(OC)c(O)c([N+](=O)[O-])c1	–	?	–	16µM	–	16µM
COC(=O)c1ccc(CS(=O)(=O)c2ccccc2C)o1	2.24µM	–	–	–	–	–
CN1C(=O)SC(Nc2cccc3ccccc23)C1=O (centres undefined)	28µM	–	–	–	?	?
Brc1ccc(-c2nnc3n2-c2ccccc2CC3)cc1	–	–	–	–	–	–
CS(=O)(=O)Nc1ccc(C2=NN(C(=O)c3ccco3)C(c3cccc(F)c3)C2)cc1 (centres undefined)	14.1µM	–	–	·	–	–
